The source made the active and inactive calls. Rule for the calls: active = hit-call score of the fitted dose curve at least 0.9, where 1 is the maximum; inactive = score below 0.9.
Columns and labels:
[1] = biological target: Transcription factor E2F1 (Homo sapiens) (UniProt Q01094); assay: ATG_E2F_CIS: Attagene CIS-FACTORIAL HepG2 Assay for human E2F Transcription Factor 1 (AID 2282935); conditions: HepG2 Attagene cis-reporter, E2F reporter RNA transcripts; actives raise or lower the signal
Summary of the method: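 Gain or loss of reporter transcript, fitted against DMSO, reflects E2F1-driven transcription. Transiently transfected HepG2 dosed 24 h before RNA isolation. Quantified by fluorescent RT-PCR products separated by capillary electrophoresis.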

[2] = ATG_E_Box_CIS: Attagene CIS-FACTORIAL HepG2 Assay for human Enhancer Box (E-box) (AID 2282936); conditions: HepG2 E-box cis-reporter transcription, actives raise or lower the signal
Summary of the method: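 E-box-driven reporter transcripts measured in transiently transfected HepG2 after 24 h exposure: RNA reverse-transcribed, PCR-amplified, fluorescently labelled, digested and resolved by capillary electrophoresis. Gain or loss relative to DMSO.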

[3] = ATG_M_61_CIS: Attagene CIS-FACTORIAL HepG2 Assay for M61 Transcription Factor (Internal Marker) (AID 2282937); conditions: HepG2 Attagene CIS-FACTORIAL M61 internal marker reporter; actives raise or lower the signal
Summary of the method: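 HepG2 cells transiently transfected with multiplexed cis-promoter reporter units reporting endogenous transcription factor activity, measured 24 h after dosing. Reporter mRNA quantified by RT-PCR and capillary electrophoresis; bidirectional fit against DMSO baseline.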

[4] = ATG_EGR_CIS: Attagene CIS-FACTORIAL HepG2 Assay for human Early Growth Response 1 (EGR1) (AID 2282938); conditions: HepG2 Attagene CIS-FACTORIAL EGR reporter mRNA; actives raise or lower the signal
Summary of the method: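 HepG2 cells transiently transfected with cis-element-driven multiplexed reporter units, dosed for 24 h. EGR1-element reporter mRNA quantified by RT-PCR, 6-FAM labelling, HpaI digestion and capillary electrophoresis; bidirectional fit versus DMSO.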

[5] = ATG_M_19_CIS: Attagene CIS-FACTORIAL HepG2 Assay for M19 Transcription Factor (Internal Marker) (AID 2282939); conditions: HepG2 Attagene CIS-FACTORIAL M19 internal marker reporter; actives raise or lower the signal
Summary of the method: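 HepG2 cells transiently transfected with cis-regulated multiple reporter transcription units were dosed for 24 h; reporter mRNA was quantified by RT-PCR, 6-FAM primer-extension labelling, HpaI digestion and capillary electrophoresis, with bidirectional fitting against DMSO baseline.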

[6] = ATG_ERE_CIS: Attagene CIS-FACTORIAL HepG2 Assay for Estrogen Response Element (ERE) (AID 2282940); conditions: HepG2 ERE cis-reporter, Attagene RNA transcript; actives raise or lower the signal
Summary of the method: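 HepG2 cells transiently transfected with cis-promoter-driven multiplexed reporter transcription units report endogenous TF activity. After 24 h compound exposure, reporter mRNA is quantified by RT-PCR with capillary electrophoresis fluorescence; bidirectional fitting versus DMSO baseline.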

[7] = ATG_Ets_CIS: Attagene CIS-FACTORIAL HepG2 Assay for human Erythroblast Transformation Specific (ETS) (AID 2282941); conditions: HepG2 ETS cis-reporter transcription, actives raise or lower the signal
Summary of the method: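 Endogenous transcription factor activity read as reporter mRNA via RT-PCR and capillary electrophoresis, with gain or loss fitted bidirectionally against DMSO. Human HepG2 liver cells, transiently transfected CIS reporter constructs, 24 h exposure.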

[8] = biological target: Hepatocyte nuclear factor 3-beta (Homo sapiens) (UniProt Q9Y261); assay: ATG_FoxA2_CIS: Attagene CIS-FACTORIAL HepG2 Assay for human Forkhead box A2 (FOXA2) (AID 2282942); conditions: HepG2 cis-reporter transcription factor activity, 24 h; actives raise or lower the signal
Summary of the method: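 HepG2 transiently transfected with a multiplexed cis-promoter reporter library read endogenous FOXA2 activity. After 24 h compound exposure, reporter mRNA was quantified by RT-PCR, HpaI digestion and capillary electrophoresis. Bidirectional fit against DMSO.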

[9] = ATG_FoxO_CIS: Attagene CIS-FACTORIAL HepG2 Assay for human Forkhead box O (FoxO) (AID 2282943); conditions: HepG2 Attagene cis-reporter, FoxO element, mRNA; actives raise or lower the signal
Summary of the method: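 Human hepatoma HepG2 cells carry transiently introduced reporter transcription units controlled by cis promoter elements. Chemical treatment lasted 24 h, and mRNA signal was compared with DMSO.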

[10] = ATG_GATA_CIS: Attagene CIS-FACTORIAL HepG2 Assay for human GATA Binding Protein (AID 2282944); conditions: HepG2 GATA cis-element reporter, Attagene multiplex mRNA; actives raise or lower the signal
Summary of the method: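 HepG2 cells transiently transfected with multiplexed cis-element reporter units reflecting endogenous transcription factor activity; reporter mRNA measured after 24 h dosing by RT-PCR, 6-FAM labeling, HpaI digestion and capillary electrophoresis. Bidirectional fitting versus DMSO baseline.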

[11] = ATG_GLI_CIS: Attagene CIS-FACTORIAL HepG2 Assay for human Zinc Finger Protein GLI1 (AID 2282945); conditions: HepG2, Attagene cis-factorial reporter mRNA, GLI element; actives raise or lower the signal
Summary of the method: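 Bidirectional curve fits relative to DMSO, using reporter mRNA levels from RT-PCR plus capillary electrophoresis. Cells were HepG2 transiently carrying cis-regulated reporter constructs, harvested 24 h after dosing.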

[12] = ATG_ISRE_CIS: Attagene CIS-FACTORIAL HepG2 Assay for human Interferon Regulatory Factor 1 (IRF1) binding to an Interferon-Stimulated Response Element (ISRE) (AID 2282948); conditions: HepG2 ISRE cis-reporter (Attagene), mRNA transcription readout; actives raise or lower the signal
Summary of the method: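 Endogenous transcription factor activity read as reporter transcript abundance via RT-PCR and capillary electrophoresis. HepG2 cells transiently transfected, 24 h chemical exposure. Gain or loss fitted against DMSO baseline.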

[13] = ATG_M_32_CIS: Attagene CIS-FACTORIAL HepG2 Assay for M32 Transcription Factor (Internal Marker) (AID 2282949); conditions: HepG2 Attagene cis-factorial M32 reporter, mRNA; actives raise or lower the signal;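 note: background control marker of the multiplexed CIS panel rather than a real target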
Summary of the method: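 HepG2 transfectants (cis-regulated reporter transcription units) dosed 24 h. Reporter mRNA by RT-PCR plus CE, analysed as gain or loss relative to DMSO.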

[14] = biological target: Hypoxia-inducible factor 1-alpha (Homo sapiens) (UniProt Q16665); assay: ATG_HIF1a_CIS: Attagene CIS-FACTORIAL HepG2 Assay for human Hypoxia Inducible Factor 1 (HIF1A) (AID 2282951); conditions: HepG2 Attagene cis-factorial HIF1a reporter transcription; actives raise or lower the signal
Summary of the method: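 HepG2 cells transiently transfected with multiple cis-regulated reporter transcription units measure endogenous transcription factor activity. After 24 h exposure, reporter mRNA is quantified by RT-PCR with 6-FAM labelling, HpaI digestion and capillary electrophoresis. Bidirectional fitting against DMSO.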

[15] = biological target: Hepatocyte nuclear factor 6 (Homo sapiens) (UniProt Q9UBC0); assay: ATG_HNF6_CIS: Attagene CIS-FACTORIAL HepG2 Assay for human Hepatocyte Nuclear Factor 6 (HNF6) (AID 2282952); conditions: HepG2 Attagene cis-factorial HNF6 reporter transcription; actives raise or lower the signal
Summary of the method: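 First, HepG2 cells were transfected with the multiplexed cis reporter library and dosed with chemical for 24 h. Next, RNA was reverse-transcribed, PCR-amplified and fluorescently labelled. Finally, HpaI-digested fragments were read by capillary electrophoresis.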

[16] = biological target: Heat shock factor protein 1 (Homo sapiens) (UniProt Q00613); assay: ATG_HSE_CIS: Attagene CIS-FACTORIAL HepG2 Assay for human Heat Shock Transcription Factor 1 (HSE) (AID 2282953); conditions: HepG2 HSE cis-reporter, Attagene RNA transcription; actives raise or lower the signal
Summary of the method: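 HepG2 cells transiently transfected with multiple reporter transcription units under cis-regulatory promoter control, measuring endogenous transcription factor activity. After 24 h chemical exposure, reporter mRNA quantified by RT-PCR, fluorescent labelling, HpaI digestion and capillary electrophoresis; bidirectional fit versus DMSO.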

[17] = ATG_MRE_CIS: Attagene CIS-FACTORIAL HepG2 Assay for human Metal Responsive Element (MRE) (AID 2282954); conditions: HepG2 MRE cis-reporter transcription, Attagene multiplex; actives raise or lower the signal
Summary of the method: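 Endogenous MRE-dependent transcription read as reporter mRNA in transiently transfected human HepG2 cells at 24 h. RNA reverse-transcribed, PCR-amplified, labelled and resolved by capillary electrophoresis; gain or loss relative to DMSO.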

[18] = ATG_M_06_CIS: Attagene CIS-FACTORIAL HepG2 Assay for M06 Transcription Factor (Internal Marker) (AID 2282950); conditions: HepG2 Attagene CIS-FACTORIAL M06 internal marker reporter; actives raise or lower the signal
Summary of the method: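 HepG2 cells transiently transfected with cis-regulated multiple reporter transcription units were exposed to chemical for 24 h; reporter mRNA was quantified by RT-PCR, 6-FAM primer labelling, HpaI digestion and capillary electrophoresis, fitted bidirectionally against DMSO.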

[19] = biological target: Bile acid receptor (Homo sapiens) (UniProt Q96RI1); assay: ATG_IR1_CIS: Attagene CIS-FACTORIAL HepG2 Assay for human Nuclear Receptor Subfamily 1 Group H Member 4 (NR1H4), IR1 submotif (AID 2282946); conditions: IR1 reporter transcription, actives raise or lower the signal
Summary of the method: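 HepG2 cells transiently transfected with multiplexed cis-element reporter units read endogenous transcription factor activity. After 24 h compound exposure, reporter mRNA was quantified by RT-PCR, fluorescent labelling, HpaI digestion and capillary electrophoresis; bidirectional fitting versus DMSO baseline.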

[20] = ATG_GRE_CIS: Attagene CIS-FACTORIAL HepG2 Assay for human Glucocorticoid Response Elements (GRE) (AID 2282947); conditions: HepG2 GRE cis-reporter, Attagene multiplex mRNA; actives raise or lower the signal
Summary of the method: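 Reporter transcripts read by RT-PCR with capillary electrophoresis fluorescence after a 24 h chemical exposure of HepG2 cells transiently transfected with multiple cis-element reporter units. Gain or loss fitted against DMSO.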

Measured: AC50

Sequence of Hypoxia-inducible factor 1-alpha (Homo sapiens) (Q16665 whole entry, looked up): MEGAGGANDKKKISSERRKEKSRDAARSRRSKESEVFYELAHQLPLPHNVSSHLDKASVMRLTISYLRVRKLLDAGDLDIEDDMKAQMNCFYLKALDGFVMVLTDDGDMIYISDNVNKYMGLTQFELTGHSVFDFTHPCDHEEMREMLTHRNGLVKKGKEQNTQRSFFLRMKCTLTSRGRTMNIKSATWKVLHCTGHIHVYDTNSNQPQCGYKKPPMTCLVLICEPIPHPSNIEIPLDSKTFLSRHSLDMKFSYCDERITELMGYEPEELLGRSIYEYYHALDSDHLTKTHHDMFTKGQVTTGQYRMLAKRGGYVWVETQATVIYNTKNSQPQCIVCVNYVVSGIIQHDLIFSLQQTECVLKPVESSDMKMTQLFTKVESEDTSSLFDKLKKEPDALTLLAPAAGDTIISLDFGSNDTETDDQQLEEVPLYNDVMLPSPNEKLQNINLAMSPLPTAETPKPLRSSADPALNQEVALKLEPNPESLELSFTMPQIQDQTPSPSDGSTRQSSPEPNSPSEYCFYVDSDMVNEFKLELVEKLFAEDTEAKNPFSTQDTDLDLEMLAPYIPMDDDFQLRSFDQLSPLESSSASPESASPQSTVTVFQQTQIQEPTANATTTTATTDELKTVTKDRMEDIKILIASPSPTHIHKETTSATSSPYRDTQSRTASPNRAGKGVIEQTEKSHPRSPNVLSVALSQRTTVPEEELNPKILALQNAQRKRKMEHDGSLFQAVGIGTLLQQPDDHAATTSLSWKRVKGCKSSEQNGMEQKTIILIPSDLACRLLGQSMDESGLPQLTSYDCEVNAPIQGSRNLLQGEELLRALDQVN
Sequence of Hepatocyte nuclear factor 3-beta (Homo sapiens) (Q9Y261 whole entry, looked up): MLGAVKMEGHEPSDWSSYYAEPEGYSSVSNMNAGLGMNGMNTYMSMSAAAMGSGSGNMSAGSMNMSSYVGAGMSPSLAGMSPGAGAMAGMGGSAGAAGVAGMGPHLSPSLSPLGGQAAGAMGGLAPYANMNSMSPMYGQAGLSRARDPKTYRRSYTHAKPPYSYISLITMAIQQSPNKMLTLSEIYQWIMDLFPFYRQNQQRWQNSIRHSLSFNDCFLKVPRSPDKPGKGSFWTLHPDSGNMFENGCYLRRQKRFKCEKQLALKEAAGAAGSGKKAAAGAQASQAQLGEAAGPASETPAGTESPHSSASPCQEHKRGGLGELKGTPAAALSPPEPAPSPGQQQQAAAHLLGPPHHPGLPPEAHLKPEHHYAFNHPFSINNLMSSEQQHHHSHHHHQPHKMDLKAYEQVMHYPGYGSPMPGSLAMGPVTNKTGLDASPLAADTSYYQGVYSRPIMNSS
Sequence of Hepatocyte nuclear factor 6 (Homo sapiens) (Q9UBC0 whole entry, looked up, the tested form may be a part): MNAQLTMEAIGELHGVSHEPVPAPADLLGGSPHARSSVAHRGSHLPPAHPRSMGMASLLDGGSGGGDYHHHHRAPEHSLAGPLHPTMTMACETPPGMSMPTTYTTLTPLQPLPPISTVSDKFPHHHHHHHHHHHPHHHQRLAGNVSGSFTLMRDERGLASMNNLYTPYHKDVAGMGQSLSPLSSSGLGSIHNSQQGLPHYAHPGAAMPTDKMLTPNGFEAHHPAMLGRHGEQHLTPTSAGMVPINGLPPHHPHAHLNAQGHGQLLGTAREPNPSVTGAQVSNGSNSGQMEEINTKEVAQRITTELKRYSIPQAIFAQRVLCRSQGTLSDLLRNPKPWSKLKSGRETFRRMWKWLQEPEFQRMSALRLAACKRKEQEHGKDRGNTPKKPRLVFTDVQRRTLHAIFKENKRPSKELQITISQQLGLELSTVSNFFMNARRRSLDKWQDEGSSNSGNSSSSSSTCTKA
Sequence of Heat shock factor protein 1 (Homo sapiens) (Q00613 whole entry, looked up): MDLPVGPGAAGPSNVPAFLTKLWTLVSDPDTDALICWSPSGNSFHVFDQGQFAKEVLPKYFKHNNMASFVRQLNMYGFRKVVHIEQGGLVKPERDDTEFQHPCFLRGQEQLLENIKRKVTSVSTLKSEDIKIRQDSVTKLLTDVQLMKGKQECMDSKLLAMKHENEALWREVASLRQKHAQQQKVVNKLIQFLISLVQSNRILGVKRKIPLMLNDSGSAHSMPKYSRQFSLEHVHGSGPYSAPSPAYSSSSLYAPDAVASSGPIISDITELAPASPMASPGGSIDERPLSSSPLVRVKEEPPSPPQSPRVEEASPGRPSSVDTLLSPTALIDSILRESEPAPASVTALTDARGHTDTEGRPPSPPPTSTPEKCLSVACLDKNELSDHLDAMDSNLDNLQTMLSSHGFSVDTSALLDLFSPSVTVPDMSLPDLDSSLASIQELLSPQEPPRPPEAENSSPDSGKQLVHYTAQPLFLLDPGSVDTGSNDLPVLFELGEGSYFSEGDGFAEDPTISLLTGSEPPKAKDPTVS
Sequence of Transcription factor E2F1 (Homo sapiens) (Q01094 whole entry, looked up): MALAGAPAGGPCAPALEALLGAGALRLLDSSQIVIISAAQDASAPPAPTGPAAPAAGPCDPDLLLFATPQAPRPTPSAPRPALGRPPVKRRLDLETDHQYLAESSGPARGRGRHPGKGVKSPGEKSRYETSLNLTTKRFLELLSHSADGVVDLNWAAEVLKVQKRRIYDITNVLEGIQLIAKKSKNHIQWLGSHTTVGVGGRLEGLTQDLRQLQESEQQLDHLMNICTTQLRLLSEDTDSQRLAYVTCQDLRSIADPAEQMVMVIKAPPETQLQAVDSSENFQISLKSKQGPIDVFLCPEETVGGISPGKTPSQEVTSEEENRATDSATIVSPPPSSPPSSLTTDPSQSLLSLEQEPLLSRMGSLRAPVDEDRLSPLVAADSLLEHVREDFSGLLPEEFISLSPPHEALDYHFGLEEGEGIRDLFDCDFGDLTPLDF
Sequence of Bile acid receptor (Homo sapiens) (Q96RI1 whole entry, looked up): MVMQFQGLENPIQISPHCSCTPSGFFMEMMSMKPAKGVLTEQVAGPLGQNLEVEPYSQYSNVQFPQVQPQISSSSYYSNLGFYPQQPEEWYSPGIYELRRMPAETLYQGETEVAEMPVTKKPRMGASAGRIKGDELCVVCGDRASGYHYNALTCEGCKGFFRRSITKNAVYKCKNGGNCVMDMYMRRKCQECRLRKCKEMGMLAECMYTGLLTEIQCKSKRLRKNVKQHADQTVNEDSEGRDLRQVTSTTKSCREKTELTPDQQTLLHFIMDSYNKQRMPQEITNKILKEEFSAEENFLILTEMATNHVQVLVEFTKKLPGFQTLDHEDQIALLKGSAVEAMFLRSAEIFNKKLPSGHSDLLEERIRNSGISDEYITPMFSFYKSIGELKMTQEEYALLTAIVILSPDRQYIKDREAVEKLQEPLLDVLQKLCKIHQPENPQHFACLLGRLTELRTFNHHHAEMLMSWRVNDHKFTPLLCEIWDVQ

CCCCCCCCCCCCN1CCOCC1
not listed: [18] | [19] | [20]
inactive: all other assays above

NNC(=O)OCc1ccccc1
not listed: [13] | [19] | [20]
inactive: all other assays above

CCCCCCCCCCCCOC(C)=O
not listed: [17] | [18] | [19] | [20]
inactive: all other assays above

CCC(C)(C)c1cc(O)c(C(C)(C)CC)cc1O
active: [4] 14.1 µM | [9] 10.1 µM | [11] 6.82 µM | [19] 24.2 µM | [20] 24.8 µM | [14] 10.7 µM | [15] 30 µM | [16] 49.3 µM
not listed: [10] | [12] | [17]
inactive: all other assays above

Nc1ccn([C@H]2CC[C@@H](CO)O2)c(=O)n1
not listed: [10] | [14] | [19] | [20]
inactive: all other assays above

CCCCN(CCO)CCO
not listed: [10] | [19]
inactive: all other assays above

C=CC(C)CCCC(C)(C)O (stereo unspecified)
not listed: [16] | [18] | [19] | [20]
inactive: all other assays above

NC(=O)c1cccnc1
not listed: [10]
inactive: all other assays above

Reference: PubChem BioAssay (EPA / NIEHS)
